# CtBP-E1A blk = CtBP/E1A binding inhibition. AlphaScreen GST-E1A/His-CtBP binding, 1536-well; stronger effect = lower value. hit rate 0.49% among 340,000. AID 651724. activity change, % (concentration not given with the values); further: on the % scale 0 is the no-effect control and ±100 the full control effect
#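 Protein mix (5X: 125 nM each GST-E1A, His-CtBP) was incubated with pinned compound 2 h at 37 deg C in dark, in 50 mM Tris pH 8.0 buffer with 300 mM NaCl. Glutathione donor and nickel acceptor beads followed; AlphaScreen signal read after 1 h.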
# CXXC DNA block = inhibitors of human MLL CXXC domain-DNA interaction | Q03164 | MLL-CXXC / FITC-HOXA9 DNA fluorescence polarization | Potency, µM (top dose mostly 115 µM), inactives show at the highest dose activity change, negative = inhibition, most hits filed as inhibitors | hit rate 0.037% among 290,000; active means well fitted inhibition curve with a large enough effect in the polarisation, with a control signal flat, not every such curve was filed as active; inconclusive means small, poorly fitted or top-dose-only effect, or effect the other way, or a change in a side signal; inactive means no such curve, though single readings can be large or run the other way; the % refers to the polarisation; further: potency means the concentration at half of the fitted maximal effect
#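 Purified MLL-CXXC (added from a 7 uM solution) was preincubated 5 min at ambient with pinned compounds in 50 mM Tris-HCl pH 7.5, 50 mM NaCl, 1 mM DTT, 0.05% BSA. Fluorescein-labeled HOX-A9 DNA (50 nM solution) followed, 30 min, then polarization read.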
# Six1-Eya2 inh = inhibitors of human Six1/Eya2 interaction; activity change, % (concentration not given with the values); Q15475+O00167; AID 651725; hit rate 0.56% among 360,000; AlphaScreen GST-Six1/His-Eya2 binding, biochemical; stronger effect = lower value; further: on the % scale 0 is the no-effect control and ±100 the full control effect
#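 Six1/Eya2 binding was read as AlphaScreen signal after compounds were pinned into GST-Six1 plus His-tagged Eya2 (5X stock 250/500 nM) in pH 8.0 Tris/NaCl/TCEP buffer, beads added, then incubated 1 h, 37 C, dark.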
# GLS inh = inhibitors of human glutaminase (GLS); O94925; GLS enzymatic activity, qHTS titration; Potency, µM (top dose mostly 45.5 µM), for the others: at the top dose activity change, negative = inhibition, usual class: inhibitors; hit rate 0.21% among 410,000; AID 624170; active means well fitted inhibition curve with a large enough effect; inconclusive means small, poorly fitted or top-dose-only effect, or another doubt; inactive means no such curve, though single readings can be large or run the other way; further: potency means the concentration at half of the fitted maximal effect; on the % scale 0 is the no-effect control and ±100 the full control effect
#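 Coupled fluorescence readout: glutamate oxidase/HRP/Amplex Red detect glutamate formed by hKGA from L-glutamine (1 mM solution added). Buffer 45 mM KH2PO4 pH 8.2, 0.02% Tween-20; reads at t0 and 30 min RT.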
# Menin MLL FP TR = displaces Texas Red mutant MLL peptide from human menin; O00255; Menin + Texas Red MLL mutant peptide, fluorescence polarization; Potency, µM (series often up to 61.6 µM), for the others: at the top dose FP activity change, negative = inhibition, most hits filed as inhibitors; hit rate 0.23% among 270,000; active means well fitted inhibition curve with a large enough effect in the polarisation, with a control signal flat, not every such curve was filed as active; inconclusive means small, poorly fitted or top-dose-only effect, or effect the other way, or a change in a side signal; inactive means no such curve, though single readings can be large or run the other way; the % refers to the polarisation; further: potency means the concentration at half of the fitted maximal effect; % of control where 0% means no effect
# Menin-MLL FL inh = displaces fluorescein MLL peptide from human menin; Fluorescence polarization, fluorescein-MLL peptide displacement from menin; FP activity change, % at 61.4 µM; 290,000 tested, under 10 active; active means well fitted curve in the direction sought with a large enough effect in the polarisation, not every such curve was filed as active; inconclusive means small, poorly fitted or top-dose-only effect, or effect the other way, or a change in a side signal; inactive means no such curve, though single readings can be large or run the other way; the % refers to the polarisation; further: % of control where 0% means no effect
# Starred values were filed as active, the others as inactive; ? = inconclusive; · = no result given; ! = repeats disagree; [ ] = another dose, or the depositor's remark. Sampled rows, rich in hits. Any-hit rate of the full collection: about 0.83%. Unless noted, no stated cut-off is given here; in the data, active means activity change below about -65%; inconclusive means mostly about -30% to -63%; inactive means weaker than that.
SMILES,CtBP-E1A blk,CXXC DNA block,Six1-Eya2 inh,GLS inh,Menin MLL FP TR,Menin-MLL FL inh
CCOc1cc(CNC(=O)c2ccc3c(c2)N(C)C(=O)C2CCCCN32)ccc1OC (centres undefined),·,·,·,6%,·,·
O=C(N/N=C/c1ccccc1C(=O)O)c1ccncc1,0,0%,6,0%,11%,0
O=C(COC(=O)c1ccc2c(c1)OCCO2)NCCC1=CCCCC1,-1,14%,-71*,-1%,2%,1
N=C1/C(=C\c2ccc(-c3cc(Cl)cc(Cl)c3)o2)C(=O)N=C2SC=C(c3ccccc3)N12,-5,5%,-4,3%,?,?
C/C1=C2N=C(/C=C3N=C(/C(C)=C4\[N-][C@@H]([C@H](CC(N)=O)[C@]4(C)CCC(=O)NC[C@@H](C)OP(=O)([O-])O[C@@H]4[C@@H](O)[C@H](n5cnc6cc(C)c(C)cc65)O[C@@H]4CO)[C@@]4(C)N=C1[C@H](CCC(N)=O)[C@@]4(C)CC(N)=O)[C@H](CCC(N)=O)C\3(C)C)[C@@H](CCC(N)=O)[C@@]/2(C)CC(N)=O.[CH3-].[Co+3],·,·,·,-7%,·,·
O=C(N/N=C/c1ccc(O)cc1O)c1ccc(NC(=O)C2CCCCC2)cc1,-90*,33%,-72*,13%,·,·
COc1ccc(OC)c(NC(=O)c2cccc(Cn3cc(Br)c([N+](=O)[O-])n3)c2)c1,-26,14%,-21,3%,?,-2
CCCCC(=O)N(Cc1ccc(-c2ccccc2-c2nn[nH]n2)cc1)C(C(=O)O)C(C)C (centres undefined),·,-3%,·,2%,-1%,0
O=C(NCCO)c1nc(NCCO)c2ccccc2n1,3,1%,0,2%,1%,5
Oc1cccc(-c2c3nc(c(-c4cccc(O)c4)c4ccc([nH]4)c(-c4cccc(O)c4)c4nc(c(-c5cccc(O)c5)c5ccc2[nH]5)CC4)C=C3)c1,·,·,·,6%,·,·
COc1cc(NCCCCC(C)N)c2nccc(C)c2c1 (centres undefined),-11,·,-15,7%,·,·
C/C(=N\Nc1ccc(C(=O)O)cc1)c1ccc2c(c1)Nc1ccccc1S2,-8,-15%,-17,18µM*,·,3
CC(C)n1cc(/C=C2/SC(=O)N(CC(=O)Nc3ccc4c(c3)OCO4)C2=O)c2ccccc21,-2,14%,-2,-3%,7.9µM*,2
Cc1cccc(NC(=O)CSc2ccc(-c3ccccn3)nn2)c1,·,·,·,-8%,·,·
O=C(O)CNC(=O)CC1S/C(=N/N=C2/NC(=O)CS2)NC1=O (centres undefined),?,?,-67*,16%,-1%,?
O=c1c(=O)n(O)c2ccccc2n1O,8,1%,1,13µM*,-8%,-10
O=C1NC(=S)NC1=Cc1ccccc1O,-6,·,-7,2%,·,·
CCOc1ccc(N=Nc2ccc(O)c3ncccc23)cc1,?,10%,-13,-4%,?,2
Nc1nonc1-c1nc2ccccc2n1CC(=O)N/N=C\c1ccc(-c2ccc(Cl)cc2)o1,-2,49%,0,3%,10µM*,11
CC(C)C1CC(CCNCc2ccc(N(C)C)cc2)(c2ccccc2)CCO1 (centres undefined),?,0%,-65*,27%,-7%,1
O=C(COC(=O)/C=C/c1ccccc1)NC1CCS(=O)(=O)C1 (centres undefined),·,·,0,-7%,·,·
NS(=O)(=O)c1ccc(N=Nc2c(O)ccc3ccccc23)cc1,1,-4%,-16,-11%,?,4
Cc1cc(=O)oc(C)c1C(=O)NCc1ccccn1,?,0%,-81*,9%,-19%,3
S=c1[nH]nc(-c2ccc3ncccc3c2)n1-c1ccc2c(c1)OCCO2,3,8%,-2,6.3µM*,3%,0
Cc1cc(C)c2c(c1)NC(C(=O)O)C1CC=CC21 (centres undefined),?,?,?,10µM*,7%,?
SMILES,CtBP-E1A blk,CXXC DNA block,Six1-Eya2 inh,GLS inh,Menin MLL FP TR,Menin-MLL FL inh
COc1ccc(-c2csc(NC(=O)CSc3nnnn3C)n2)cc1OC,-1,·,-7,5%,·,·
Cc1noc(NS(=O)(=O)c2ccc(NC(=O)CSc3nnc4c(n3)[nH]c3ccccc34)cc2)c1C,-90*,2%,-88*,-16%,16%,5
O=C(N/N=C/c1ccc(-c2ccc(Cl)c(C(=O)O)c2)o1)c1cc2c(ccc3ccccc32)o1,-85*,-5%,?,?,·,31
CCc1ccc(Nc2nc3ccccc3c3nnc(C)n23)cc1,·,·,·,3%,·,·
CCOc1cc2nc(-c3ccc(OC)c(OC)c3)nc(NCCCN3CCOCC3)c2cc1OC,-88*,-6%,-91*,2%,-16%,2
CC(C)Cn1c(=O)c2ccccc2n2c(CCC(=O)N3CCN(c4ccccc4)CC3)nnc12,·,·,·,4%,·,·
CC/C(=N\Nc1ccccc1[N+](=O)[O-])c1ccc(O)cc1,-71*,1%,?,26%,12%,6
O=[N+]([O-])c1cc(Cl)ccc1Nc1ccccc1,·,-4%,-78*,-3%,27%,-3
COc1ccc(CNc2ncncc2-c2cccc(C#N)c2)c(OC)c1,·,·,·,·,-11%,-4
C/C(=N\Nc1nnc(C)c(=O)[nH]1)C(=O)O,-87*,-9%,-89*,10%,-26%,5
O=[N+]([O-])c1cccc(C=NNc2ccc3ccccc3n2)c1O,-95*,·,-91*,6%,·,·
COc1ccc2nc(N3C(=O)C(O)=C(C(=O)c4ccco4)C3c3ccc(C)o3)sc2c1 (centres undefined),?,·,-11,10µM*,·,·
O=C(Oc1ccc(Br)cc1C(=S)N1CCCCC1)c1cc([N+](=O)[O-])cc([N+](=O)[O-])c1,-2,-5%,-4,3%,·,-1
c1ccc([C@@H]2CN3CCSC3=N2)cc1,·,·,·,·,-3%[24.8 µM],1[24.8 µM]

# Screens: PubChem, National Center for Advancing Translational Sciences (NCATS)
